In the supplement of paper PMC10338343:
± gives the standard deviation. Whole data set: some 5,500 sequences, median “pre-steady-state target cleavage rate” near 0.1, cut for the highest 2% near 0.64. The full list was thinned out, with the highest values kept by preference.

tested on: MIWI (PIWIL1) piRISC loaded with piRNA #2 (30 nt); assay: pre-steady-state target cleavage rate (min^-1); MIWI and MILI are mouse PIWI proteins and EfPiwi is from a freshwater sponge; tags in brackets are library labels; higher = faster piRNA-guided slicing of the target; details: guide: piRNA #2 5'p-UUAGGUAACCCAGUAGAUCCAGAGGAAUUC; auxiliary factor: 500 nM mouse GTSF1
Method: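 Cleave-'n-Seq: a library of target RNAs (target site embedded in constant flanks, ACAGCATTCCGCGTTAGTGATATCCG... 5' flank; DNA-blocked outside the site) at 0.1 nM was incubated with 1 nM active mouse MILI or MIWI piRISC (synthetic 5'-monophosphorylated piRNA guide) with or without 500 nM mouse GTSF1 at 33 °C for 1 min to 16 h. Uncleaved targets were sequenced and normalised to non-target controls, and the pooled three trials were fitted to a burst-and-steady-state model to give the pre-steady-state cleavage rate (min^-1; k3 is constrained to at most 1e-4). Sequence is the target site only; target names encode pairing extent (gX:gY) and contiguous / 1-mismatch / 2-mismatch / bulge geometry. Fits with R² ≤ 0 are excluded.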

| Sequence | pre-steady-state target cleavage rate |
| --- | --- |
| CUUAUCCUGACGAUCUACUGGGUUACCUAA | 0.0767 ± 0.014 |
| GAAUUCCUCUGGAUUCUACUGGGUUACCUAA | 0.224 ± 0.036 |
| CAAUUCCUCUGGAUCUACUGGAGUUACCUAA | 0.00382 ± 0.0035 |
| CUUAAGGUCUGGAUCUACUGGGUUACCAUA | 0.203 ± 0.029 |
| CAAUUCCUCUGGAUCUACUGCGUUACCUAA | 0.593 ± 0.069 |
| CUAUUCCUCUGGAUCUACUGGGUUAGCCUAA | 0.51 ± 0.063 |
| GAAUUCCUCUCGAUCAACUGGGUUACCUAA | 0.63 ± 0.051 |
| GAAUUCCUGUGGAUCUACUGGGUUACGUAA | 0.637 ± 0.063 |
| CAAUUCCUCUGCUUCUACUGGGUUACCUAA | 0.653 ± 0.056 |
| CAAUUCCUCUCGAUCUACUCGGUUACCUAA | 0.22 ± 0.022 |
| CUUAACCCUGGAUCUACUGGGUUACCUAA | 0.326 ± 0.033 |
| GAAUUCCUCUCGAUGUACUGGGUUACCUAA | 0.645 ± 0.052 |
| GAAAUCCUCUGGUUCUACUGGGUUACCUAA | 0.624 ± 0.05 |
| GAAUUCCUCUGGAUCUACUGGAGUUACCUAA | 0.00576 ± 0.0035 |
| CAAUUCCUCUGGUCUACUGGGUUACCUAA | 0.369 ± 0.088 |
| CUUUUCCUCUGGAUCUACUGGUUACCUAA | 0.0817 ± 0.016 |
| CUUAUCCUCUGGAACUACUGGGUUACCUUA | 0.254 ± 0.03 |
| CUUAUCCUCUGCAUCUACUGCGUUACCUAA | 0.377 ± 0.032 |
| CUUAAGGACAGCAUCUACUGGGUUACCUAA | 0.00648 ± 0.0035 |
| CAAUUCCACUGGUUCUACUGGGUUACCUAA | 0.593 ± 0.041 |
| CAUAACCUCUGGAUCUACUGGGUUACCUAA | 0.234 ± 0.033 |
| GAAUACCUCAGGAUCUACUGGGUUACCUAA | 0.421 ± 0.043 |
| CUUAAGCUCUCGAUCUACAGGGUUACCUAA | 0.185 ± 0.012 |
| CUUAAGGUCUGGAUCUACUGGGUUAGCCUAA | 0.185 ± 0.025 |
| CAAUUCCUCUGGUUCUACUGGGUUACCUAA | 0.868 ± 0.05 |

| Sequence | pre-steady-state target cleavage rate |
| --- | --- |
| GAAUUCCUCCUGGAUCUACUGGGUUACCUAA | 0.445 ± 0.047 |
| GAAUUCCUCUGGAUAUACUGGGUUACCUAA | 0.551 ± 0.038 |
| CUUAAGGACUGGAUCUACAGCGUUACCUAA | 0.00714 ± 0.0051 |
| CAAUUCCUCUGGUUCUACUGGGUUACGUAA | 0.688 ± 0.045 |
| GAAUUCCACUGGAUCUACUGGGUUACGUAA | 0.803 ± 0.043 |
| GAAUUCCUCUCGAUCUACUGGGUUAGCUAA | 0.237 ± 0.052 |
| CAAUUCCUCUCCUUCUACUGGGUUACCUAA | 0.613 ± 0.058 |
| CUUAUCCUCGUGGAUCUACUGGGUUACCUAA | 0.161 ± 0.032 |
| CUAAUCCUCAGGAUCUACUGGGUUACCUAA | 0.55 ± 0.055 |
| GAAUUCCUCUGGAACUACUGGGUUACGUAA | 0.657 ± 0.04 |
| CUUAAGGACUGGAUCUACUGGGUCUACCUAA | 0.0638 ± 0.033 |
| CUAAUCCUCUGGAUCUACUGGGUUACGUAA | 0.66 ± 0.052 |
| CAAUUCCUCUGGAUCUGCUGGGUUACCUAA | 0.641 ± 0.08 |
| CUAUUCCUCUGGUUCUACUGGGUUACCUUA | 0.371 ± 0.057 |
| CAAUUCCUCUCGAUCUACUGGGUAACCUAA | 0.476 ± 0.058 |
| CUUAUCCUCUCGAUCAACUGGGUUACCUAA | 0.508 ± 0.033 |
| CUUUACCUCUGGUUCUACUGGGUUACCUAA | 0.514 ± 0.043 |
| GAAUUCCACUGGAUCUACUGCGUUACCUAA | 0.744 ± 0.063 |
| GAAUUCCUCUGGAUCUUCUGGGAUACCUAA | 0.108 ± 0.018 |
| CUUAAGGAGUGGUUCUACUGGGUUACCUUA | 0.0165 ± 0.004 |
| CUAUUCCUCUGGAACUACUGGGUUACGUAA | 0.47 ± 0.031 |
| CAUUUCCACUGGAUCUACUGGGUUACCUAA | 0.478 ± 0.058 |
| CUUAACCUCUGGAUCAACUCGGUUACCUAA | 0.0679 ± 0.013 |
| CAAUUCCUCUGGAUUCUACUGGGUUACCUAA | 0.473 ± 0.059 |
| CUAUACCUCUGGAUCUACUGGGUUACGUAA | 0.674 ± 0.032 |

| Sequence | pre-steady-state target cleavage rate |
| --- | --- |
| CUAUUCGUCUGGAUCUACUGGGUUACCAAA | 0.36 ± 0.064 |
| CUAUUCCUCCGGAUCUACUGGGUUACCUAA | 0.697 ± 0.12 |
| CAAAUCCUCUGGAUCUACUGGGUUACCUAA | 0.47 ± 0.069 |
| CUAUUCCUCUGGAUCUACUGGUGUUACCUAA | 0.00505 ± 0.0032 |
| CAAUUCCUCUCGAUCUACUGCGUUACCUAA | 0.907 ± 0.084 |
| GAAUUCCUCUGCAUCUACUGGGUUACCUAA | 0.421 ± 0.051 |
| CUUAAGGAGUGGAUCUACACCGUUACCUAA | 0.0034 ± 0.0022 |
| CUUAACCUCUCGAUCUUCUGGGUUACCUAA | 0.47 ± 0.044 |
| CUUAAGGUCUUGGAUCUACUGGGUUACCUAA | 0.291 ± 0.03 |
| CUUUUCCUCUUGAUCUACUGGGUUACCUAA | 0.705 ± 0.039 |
| CAAUUCCUCUCGAUCUACUGGGUUACCAAA | 0.904 ± 0.073 |
| CUUAACCUCUCGAUCUACUGGCUUACCUAA | 0.173 ± 0.016 |
| CUUUUCCUCUGGAUCUACUGGGUUACAUAA | 0.738 ± 0.042 |
| CUAUUCCUCUGGUUCUACUGGGUUUCCUAA | 1.05 ± 0.44 |
| CAAUUCCUCUUGAUCUACUGGGUUACCUAA | 0.866 ± 0.044 |
| CUAUAUCCUCUGGAUCUACUGGGUUACCUAA | 0.352 ± 0.071 |
| CAAUUCGACUGGAUCUACUGGGUUACCUAA | 0.357 ± 0.05 |
| GAAUUCCUGUGGAUCUACUGCGUUACCUAA | 0.362 ± 0.053 |
| GAAUUCCACUCGAUCUACUGGGUUACCUAA | 0.564 ± 0.056 |
| CUUUUCCUCUGGAUCUACUGGGAUUCCUAA | 0.087 ± 0.033 |
| CUUAAGGAGUGGAUCUACUGGGUUACCAUA | 0.0428 ± 0.015 |
| CUUUUCCUCUGGAUCUAGAGGGUUACCUAA | 0.022 ± 0.0052 |
| CUUUACCUCUGGAUCUACUGGGUUUCCUAA | 0.167 ± 0.029 |
| CAAUUCCUCUCGAUCUUCUGGGUUACCUAA | 0.737 ± 0.059 |
